Measured values as given in ChEMBL document CHEMBL1157539, “Thousands of chemical starting points for antimalarial lead identification” (Nature, 2010).

The compounds below were run on Plasmodium falciparum (assay: GSK_TCMDC: Inhibition of Plasmodium falciparum Dd2 in whole red blood cells, using parasite LDH activity as an index of growth. Test compounds present at 2uM).
Assay type: functional
Work on `CC1(CCc2ccccc2)N=C(N)N(Cc2ccccc2)C(=O)C1c1ccc(Cl)c(Cl)c1.O=C(O)C(F)(F)F` (stereo not given) yielded an Inhibition of 96%.
With `Cc1cc(NC(=O)NCCN2CCC(NC(=O)c3ccc(F)cc3)CC2)c2ccccc2n1` the Inhibition was 76%.
Compound `Cc1nnc2c(NC(=O)/C=C/c3ccc(OC(F)(F)F)cc3)cc3cc(Cl)ccc3n12` has an Inhibition of 99%.
`Cc1cc(CN2CCC(Nc3ncc(-c4ccsc4)c4nc(C(F)(F)F)ccc34)CC2)no1.Cl` was tested, and the Inhibition was 67%.
Work on `CCOc1ccc(-n2nc3c(Cl)nnc(-c4ccccc4)c3c2-c2ccccc2)cc1` yielded an Inhibition of 99%.
Compound `Cc1ccc(NC(=O)Nc2ccc(Cl)c(C(F)(F)F)c2)cc1-c1ccc(C(=O)Nc2ccncc2)cc1` has an Inhibition of 99%.
In the case of `O=C(Nc1ccc(-c2csc(-c3nc4ccccc4[nH]3)c2)cc1)Nc1ccc(Cl)c(Cl)c1`, the Inhibition is reported as 18%.
In the case of `N#Cc1ccccc1S(=O)(=O)N1CCCC(CNC(=O)[C@H](CC2CCCCC2)NC(=O)c2cc3ccccc3s2)C1` (stereo not given in full), the Inhibition is reported as 92%.
`OC(CN1CCN(C2CCCCC2)CC1)Cn1c2ccccc2c2cc(Br)ccc21` (stereo not given) was tested, and the Inhibition was 89%.
With `CCCCOc1cc(OC)c2ccccc2c1CCNCCCCNCCc1c(OCCCC)cc(OC)c2ccccc12.CS(=O)(=O)O` the Inhibition was 82%.
In the case of `Cc1cc(N[C@@H](Cc2ccccc2)C(=O)NCc2cccc(F)c2)nc(NCC2CCCCC2)n1.O=C(O)C(F)(F)F`, the Inhibition is reported as 42%.
Work on `O=C(c1c(-c2[nH]c3ccccc3c2C(=O)C(F)(F)F)[nH]c2ccccc12)C(F)(F)F` yielded an Inhibition of 99%.
For `COc1ccc(-c2ccc(NC(=O)c3cccc(Cl)c3)cc2)cc1CN1CCCN(C)CC1.O=C(O)C(F)(F)F`, the Inhibition was 50%.
In the case of `CN1CCN(c2ccc(-c3cc(-c4cc(F)c(F)c(F)c4)cnc3N)cc2)CC1`, the Inhibition is reported as 12%.
Compound `CCCCCCCCCN1CC[C@@H](CCCc2ccnc3ccc(O)cc23)[C@@H](CC)C1.O=C(O)C(=O)O` has an Inhibition of 59%.
Work on `CN1CCC(C(=O)N(Cc2ccc(-c3ccc(CNCCc4ccccc4)cn3)cc2)C2Cc3ccccc3C2)CC1.O=C(O)C(F)(F)F` yielded an Inhibition of 97%.
`CN(C)Cc1ccc(-c2cc3ncnc(Nc4ccc(OCc5cccc(F)c5)c(Cl)c4)c3s2)[nH]1` gave an Inhibition of 87%.
In the case of `CC(=O)Nc1ccc(OCCN(CC(C)C)c2ccc(C(F)(F)F)c(C#N)c2)c(Cl)c1`, the Inhibition is reported as 95%.
With `COc1cc(C(=O)NC2CCN(Cc3ccccc3)CC2)ccc1-c1nc2cc(Cl)c(Cl)cc2[nH]1` the Inhibition was 100%.
Work on `NC(=O)c1ccccc1OCC(=O)Nc1cccc(-c2ccc(-c3nc4cc(C(F)(F)F)ccc4[nH]3)cc2)c1` yielded an Inhibition of 17%.
Work on `N#Cc1cccc(C(=O)Nc2ccc(-c3cccc(CN4CCC(O)CC4)c3)cc2)c1.O=C(O)C(F)(F)F` yielded an Inhibition of 68%.
`CS(=O)(=O)CCNCc1nc(-c2ccc3c(Nc4ccc(Cl)cc4F)ccnc3c2)cs1` showed an Inhibition of 28%.
Compound `Cc1ccccc1C(=O)Nc1cccc(-c2nc3ncccn3c2C)c1` has an Inhibition of 94%.
For `CNCc1ccc(CN(C)c2nc(N)c3cc(OC)c(OC)cc3n2)cc1.O=C(O)C(F)(F)F`, the Inhibition was 3%.
Work on `COc1ccc2nc(C)cc(N/N=C/c3ccccc3[N+](=O)[O-])c2c1` yielded an Inhibition of 99%.
`C[C@@H]([C@@H](CCCCc1ccccc1)C(=O)N[C@H](C(=O)Nc1cccnc1)C(C)(C)C)N(O)C=O` gave an Inhibition of 98%.
With `N#Cc1ccc(N(CCOc2ccc(Cl)c(Cl)c2)Cc2ccccc2C(F)(F)F)cc1C(F)(F)F` the Inhibition was 57%.
Compound `COc1ccccc1CCN(C)CCN1CCC(NC(=O)c2ccc(-c3ccc(C(F)(F)F)cc3)cc2)CC1` has an Inhibition of 15%.
Compound `COc1ccc(-c2csc(C(=O)NC3CCC(N4CCC(c5ccccc5C)CC4)CC3)c2)cc1` (stereo not given) has an Inhibition of 99%.
In the case of `O=C(/C=C/c1ccccc1)N1CCOC(CCN2CCC(c3ccccc3)CC2)(c2ccc(Cl)c(Cl)c2)C1` (stereo not given), the Inhibition is reported as 63%.
`CN1CCN(c2cc(-c3cccc(C(F)(F)F)c3)nc(-c3ccncc3)n2)CC1` was tested, and the Inhibition was 98%.
`COc1cc(Cc2cnc(N)nc2N)cc(OCCCCCC(=O)O)c1OC.Cl` was tested, and the Inhibition was 2%.
For `c1ccc(Nc2nc(-c3ccccn3)cs2)nc1`, the Inhibition was 93%.
Work on `COc1cc2nccc(Nc3ccc(OCc4ccc(NC(C)=O)cc4)cc3)c2cc1OC.Cl` yielded an Inhibition of 95%.
`CCc1cc([C@H]2O[C@@H](n3cnc4c(NCC(c5ccccc5)c5ccccc5)nc(NCCNc5ccccn5)nc43)[C@H](O)[C@@H]2O)on1.O=CO` showed an Inhibition of 32%.
Compound `Cc1c(OC(C)C)nc2ccccc2c1C(=O)N[C@H](c1cccc(F)c1)C1CC1` has an Inhibition of 34%.
With `O=C(Nc1cccc(-c2cccc(-c3nc4cc(F)ccc4[nH]3)c2)c1)c1ccoc1` the Inhibition was 35%.
In the case of `COCCn1c(C)nc2ccccc2c1=O`, the Inhibition is reported as 67%.
Work on `COc1cccc(OC)c1OCCCOc1c(C)nc(N)nc1N.Cl` yielded an Inhibition of 0%.
With `COc1ccc(-c2nc3cccnc3n2CC(=O)Nc2cc(Cl)c(Cl)cc2Cl)c(OC)c1` the Inhibition was 17%.
